Experimental data taken from the supplement of paper PMC10849652.
Targets with a hit are over-represented here; the source holds about 8,800 in all. About 0.5% of all pairs of compound and target were hits.

What was measured:
Assay in all cases: log2 fold change, soluble protein after heating vs DMSO (PISA); higher = thermal stabilisation; K562 lysate, 10 uM; active = over 0.2 and 3.5 SD of the protein, either way, in both replicates (recomputed)
[1] = compound: NCC(=O)Nc1ccc(-n2nc(C(F)(F)F)cc2-c2ccc3c(ccc4ccccc43)c2)cc1
Procedure, shortened: (§1)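 Log-two fold change in thermal stability relative to solvent controls is reported from duplicates. For each sample, crude K562 extract from dounce-homogenised pellets in PBS pH 7.4 with 1 mM MgCl2, at 1 mg/mL protein, was treated with 10 μM compound for 30 min. Aliquots heated for 3 min across 48°C-58°C were pooled, brought to 0.5% NP-40 at 4°C and cleared at 21,000xg for 90 min. The supernatant was quantified by TMTpro 16plex LC-MS/MS with channel sums equalised.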

vorinostat = compound: O=C(CCCCCCC(=O)Nc1ccccc1)NO [vorinostat]
Procedure, shortened: as §1

silmitasertib = compound: O=C(O)c1ccc2c(c1)nc(Nc1cccc(Cl)c1)c1ccncc12 [silmitasertib]
Procedure, shortened: as §1

[2] = compound: O=C1NC(=O)C(c2cnc3ccccn23)=C1c1cn2c3c(cc(F)cc13)CN(C(=O)N1CCCCC1)CC2
Procedure, shortened: as §1

entospletinib = compound: c1cn2cc(-c3ccc4cn[nH]c4c3)nc(Nc3ccc(N4CCOCC4)cc3)c2n1 [entospletinib]
Procedure, shortened: as §1

Measured: log2 fold change

TUBB4A (UniProt M0QYM7)
inactive: [1] 0.128 | vorinostat -0.431 | silmitasertib 0.01 | [2] -0.062 | entospletinib 0.032

TTLL12 (UniProt V9GY16)
inactive: [1] 0.115 | vorinostat 0.076 | silmitasertib -0.298 | [2] 0.035 | entospletinib 0.103

UBTF (UniProt P17480)
UniProt P17480, sequence (P17480 whole entry, looked up): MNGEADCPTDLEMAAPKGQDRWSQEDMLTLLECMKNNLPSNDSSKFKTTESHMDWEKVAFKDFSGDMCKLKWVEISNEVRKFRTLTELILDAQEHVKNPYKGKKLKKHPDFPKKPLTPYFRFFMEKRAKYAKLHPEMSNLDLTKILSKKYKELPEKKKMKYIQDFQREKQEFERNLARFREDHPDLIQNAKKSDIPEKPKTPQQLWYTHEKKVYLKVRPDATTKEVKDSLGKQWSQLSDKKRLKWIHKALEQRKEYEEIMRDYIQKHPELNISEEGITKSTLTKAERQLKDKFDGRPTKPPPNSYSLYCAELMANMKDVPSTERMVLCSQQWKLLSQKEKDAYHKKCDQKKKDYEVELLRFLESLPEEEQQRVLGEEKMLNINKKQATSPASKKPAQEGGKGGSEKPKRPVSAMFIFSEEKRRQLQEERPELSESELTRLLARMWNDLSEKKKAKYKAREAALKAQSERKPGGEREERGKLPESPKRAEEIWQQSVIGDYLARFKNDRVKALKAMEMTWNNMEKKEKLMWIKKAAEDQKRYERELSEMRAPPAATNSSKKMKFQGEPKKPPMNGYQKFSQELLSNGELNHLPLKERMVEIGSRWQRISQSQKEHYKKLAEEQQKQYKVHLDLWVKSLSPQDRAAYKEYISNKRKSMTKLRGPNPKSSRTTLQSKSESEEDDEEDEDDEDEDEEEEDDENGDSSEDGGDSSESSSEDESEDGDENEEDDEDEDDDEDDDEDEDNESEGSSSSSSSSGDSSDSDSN
inactive: [1] -0.045 | silmitasertib 0.044 | [2] -0.012 | entospletinib 0.032
active: vorinostat -0.315

TTI1 (UniProt O43156)
active: vorinostat -0.452
inactive: [1] -0.037 | silmitasertib 0.089 | [2] -0.019 | entospletinib -0.017

UBE3B (UniProt Q7Z3V4)
UniProt Q7Z3V4, sequence (Q7Z3V4 whole entry, looked up): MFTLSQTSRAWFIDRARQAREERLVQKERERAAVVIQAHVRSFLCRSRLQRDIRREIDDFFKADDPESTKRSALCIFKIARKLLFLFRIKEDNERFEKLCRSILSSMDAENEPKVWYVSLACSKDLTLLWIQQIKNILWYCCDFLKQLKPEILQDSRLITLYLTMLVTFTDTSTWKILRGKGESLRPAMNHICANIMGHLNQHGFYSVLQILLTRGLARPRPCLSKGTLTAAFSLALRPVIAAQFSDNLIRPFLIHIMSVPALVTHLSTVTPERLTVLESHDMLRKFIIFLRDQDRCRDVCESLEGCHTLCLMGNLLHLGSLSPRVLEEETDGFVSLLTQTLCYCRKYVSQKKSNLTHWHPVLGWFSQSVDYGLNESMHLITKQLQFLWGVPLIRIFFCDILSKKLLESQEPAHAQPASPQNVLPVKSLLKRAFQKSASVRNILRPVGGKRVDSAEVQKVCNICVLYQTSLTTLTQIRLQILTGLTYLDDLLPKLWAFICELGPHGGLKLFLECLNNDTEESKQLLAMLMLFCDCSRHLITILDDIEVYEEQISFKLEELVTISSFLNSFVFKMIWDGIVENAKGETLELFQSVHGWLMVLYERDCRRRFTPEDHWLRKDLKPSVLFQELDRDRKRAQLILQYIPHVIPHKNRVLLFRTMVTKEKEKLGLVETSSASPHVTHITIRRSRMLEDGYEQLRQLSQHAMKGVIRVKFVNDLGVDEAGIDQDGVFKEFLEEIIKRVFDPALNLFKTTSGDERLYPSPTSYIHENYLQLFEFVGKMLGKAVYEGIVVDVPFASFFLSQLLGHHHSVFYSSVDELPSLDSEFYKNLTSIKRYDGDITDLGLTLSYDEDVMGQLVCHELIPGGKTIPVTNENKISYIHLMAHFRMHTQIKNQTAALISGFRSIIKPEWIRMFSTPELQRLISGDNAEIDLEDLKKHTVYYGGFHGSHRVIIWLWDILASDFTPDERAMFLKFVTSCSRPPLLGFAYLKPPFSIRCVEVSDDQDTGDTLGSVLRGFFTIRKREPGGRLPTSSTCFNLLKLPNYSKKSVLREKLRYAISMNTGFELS
inactive: [1] 0.117 | silmitasertib 0.061 | [2] 0.007 | entospletinib 0.115
active: vorinostat -0.838

TTI2 (UniProt Q6NXR4)
active: vorinostat -0.303
inactive: [1] 0.05 | silmitasertib 0.015 | [2] 0.034 | entospletinib 0.005

TESC (UniProt Q96BS2)
inactive: [1] -0.036 | vorinostat 0.058 | silmitasertib 0.103 | [2] -0.014 | entospletinib -0.111

TMEM70 (UniProt Q9BUB7)
inactive: [1] -0.081 | vorinostat 0.122 | silmitasertib 0.017 | [2] -0.108 | entospletinib 0.015

TUBB6 (UniProt Q9BUF5)
UniProt Q9BUF5, sequence (Q9BUF5 whole entry, looked up): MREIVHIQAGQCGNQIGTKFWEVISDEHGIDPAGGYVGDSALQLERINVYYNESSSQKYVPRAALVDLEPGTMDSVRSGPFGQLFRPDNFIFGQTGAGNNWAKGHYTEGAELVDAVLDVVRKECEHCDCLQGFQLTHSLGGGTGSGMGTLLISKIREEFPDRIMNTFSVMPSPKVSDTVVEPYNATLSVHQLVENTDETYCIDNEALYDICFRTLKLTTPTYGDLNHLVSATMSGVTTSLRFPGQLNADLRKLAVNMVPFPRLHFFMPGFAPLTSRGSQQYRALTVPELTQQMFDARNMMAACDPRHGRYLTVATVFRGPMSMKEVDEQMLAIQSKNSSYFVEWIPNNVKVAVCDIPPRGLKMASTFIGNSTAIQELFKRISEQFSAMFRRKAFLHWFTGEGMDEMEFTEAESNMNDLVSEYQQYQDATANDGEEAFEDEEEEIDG
active: vorinostat -0.558
inactive: [1] 0.013 | silmitasertib 0.04 | [2] 0.013 | entospletinib 0.004

UBE2D1 (UniProt P51668)
inactive: [1] -0.01 | vorinostat 0.088 | silmitasertib -0.101 | [2] -0.001 | entospletinib 0.056

TNPO3 (UniProt Q9Y5L0)
inactive: [1] 0.017 | silmitasertib 0.015 | [2] 0.009 | entospletinib 0.022
active: vorinostat -0.317

TTC37 (UniProt Q6PGP7)
UniProt Q6PGP7, sequence (Q6PGP7 whole entry, looked up): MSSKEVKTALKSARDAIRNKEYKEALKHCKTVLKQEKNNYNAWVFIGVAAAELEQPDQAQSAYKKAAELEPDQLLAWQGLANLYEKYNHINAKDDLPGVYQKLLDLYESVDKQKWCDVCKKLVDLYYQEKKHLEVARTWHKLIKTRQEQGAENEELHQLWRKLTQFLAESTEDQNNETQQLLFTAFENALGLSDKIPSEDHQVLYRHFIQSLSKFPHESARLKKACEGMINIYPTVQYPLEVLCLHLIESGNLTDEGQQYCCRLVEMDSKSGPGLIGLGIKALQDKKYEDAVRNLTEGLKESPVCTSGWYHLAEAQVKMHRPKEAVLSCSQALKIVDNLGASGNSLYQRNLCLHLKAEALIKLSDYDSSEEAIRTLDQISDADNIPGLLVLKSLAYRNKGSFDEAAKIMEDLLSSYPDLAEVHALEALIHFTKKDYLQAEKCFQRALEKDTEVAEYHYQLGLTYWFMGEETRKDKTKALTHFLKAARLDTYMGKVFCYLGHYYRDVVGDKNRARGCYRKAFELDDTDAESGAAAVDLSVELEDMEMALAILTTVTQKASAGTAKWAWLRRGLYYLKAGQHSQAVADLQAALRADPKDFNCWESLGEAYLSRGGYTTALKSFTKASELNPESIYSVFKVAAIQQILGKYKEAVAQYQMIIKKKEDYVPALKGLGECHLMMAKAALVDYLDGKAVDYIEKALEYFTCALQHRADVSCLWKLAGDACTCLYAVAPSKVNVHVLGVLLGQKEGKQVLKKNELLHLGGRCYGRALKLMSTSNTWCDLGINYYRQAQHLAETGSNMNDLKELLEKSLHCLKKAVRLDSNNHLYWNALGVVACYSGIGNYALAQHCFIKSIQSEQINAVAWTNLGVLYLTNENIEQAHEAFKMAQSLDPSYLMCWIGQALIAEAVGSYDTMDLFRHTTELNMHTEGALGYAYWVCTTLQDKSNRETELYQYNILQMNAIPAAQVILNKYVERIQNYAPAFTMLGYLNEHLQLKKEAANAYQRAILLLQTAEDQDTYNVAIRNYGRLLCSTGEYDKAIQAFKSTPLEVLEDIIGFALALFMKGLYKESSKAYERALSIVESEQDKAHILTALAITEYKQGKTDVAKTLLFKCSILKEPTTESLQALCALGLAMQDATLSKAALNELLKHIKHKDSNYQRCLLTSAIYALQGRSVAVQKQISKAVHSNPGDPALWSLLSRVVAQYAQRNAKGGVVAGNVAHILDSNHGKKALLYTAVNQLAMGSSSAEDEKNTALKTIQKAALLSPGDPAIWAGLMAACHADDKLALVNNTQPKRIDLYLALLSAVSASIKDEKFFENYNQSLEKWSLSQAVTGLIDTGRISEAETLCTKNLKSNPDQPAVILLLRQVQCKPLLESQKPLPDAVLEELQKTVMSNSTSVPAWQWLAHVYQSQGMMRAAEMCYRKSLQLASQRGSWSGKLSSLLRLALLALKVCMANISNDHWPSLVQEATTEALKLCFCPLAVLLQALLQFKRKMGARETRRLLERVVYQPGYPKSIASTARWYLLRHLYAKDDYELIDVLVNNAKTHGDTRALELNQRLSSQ
inactive: [1] 0.136 | vorinostat 0.153 | silmitasertib 0.03 | [2] 0.046

UBXN10 (UniProt Q96LJ8)
active: vorinostat -0.321
inactive: [1] -0.018 | silmitasertib -0.005 | [2] -0.002 | entospletinib 0

TPM4 isoform 2 (UniProt P67936)
inactive: [1] 0.02 | vorinostat 0.082 | silmitasertib -0.016 | [2] -0.014 | entospletinib 0.02

TP53RK (UniProt Q96S44)
inactive: [1] -0.017 | vorinostat 0.049 | silmitasertib -0.19 | [2] -0.014 | entospletinib 0.031

TDRD3 isoform 3 (UniProt Q9H7E2)
UniProt Q9H7E2, sequence (Q9H7E2 whole entry, looked up): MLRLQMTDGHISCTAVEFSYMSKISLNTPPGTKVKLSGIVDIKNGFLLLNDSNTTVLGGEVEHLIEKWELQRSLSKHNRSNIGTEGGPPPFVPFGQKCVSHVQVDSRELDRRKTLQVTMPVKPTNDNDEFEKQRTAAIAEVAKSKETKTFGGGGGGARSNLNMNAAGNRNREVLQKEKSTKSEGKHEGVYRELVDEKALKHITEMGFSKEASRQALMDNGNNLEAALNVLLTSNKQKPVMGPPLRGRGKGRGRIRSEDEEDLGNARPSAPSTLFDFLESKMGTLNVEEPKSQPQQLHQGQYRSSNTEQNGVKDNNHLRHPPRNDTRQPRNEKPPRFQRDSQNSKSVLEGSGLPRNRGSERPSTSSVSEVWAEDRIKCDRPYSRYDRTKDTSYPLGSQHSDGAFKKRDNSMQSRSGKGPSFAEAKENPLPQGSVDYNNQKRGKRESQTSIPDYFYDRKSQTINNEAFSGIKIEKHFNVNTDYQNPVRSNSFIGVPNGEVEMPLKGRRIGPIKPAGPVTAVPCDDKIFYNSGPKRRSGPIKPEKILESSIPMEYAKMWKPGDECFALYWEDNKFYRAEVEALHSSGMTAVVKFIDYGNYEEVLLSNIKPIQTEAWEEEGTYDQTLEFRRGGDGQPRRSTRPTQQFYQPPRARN
inactive: [1] 0.23 | vorinostat -0.016 | silmitasertib -0.03 | [2] 0.008 | entospletinib -0.041

TRIM11 (UniProt Q96F44)
UniProt Q96F44, sequence (Q96F44 whole entry, looked up): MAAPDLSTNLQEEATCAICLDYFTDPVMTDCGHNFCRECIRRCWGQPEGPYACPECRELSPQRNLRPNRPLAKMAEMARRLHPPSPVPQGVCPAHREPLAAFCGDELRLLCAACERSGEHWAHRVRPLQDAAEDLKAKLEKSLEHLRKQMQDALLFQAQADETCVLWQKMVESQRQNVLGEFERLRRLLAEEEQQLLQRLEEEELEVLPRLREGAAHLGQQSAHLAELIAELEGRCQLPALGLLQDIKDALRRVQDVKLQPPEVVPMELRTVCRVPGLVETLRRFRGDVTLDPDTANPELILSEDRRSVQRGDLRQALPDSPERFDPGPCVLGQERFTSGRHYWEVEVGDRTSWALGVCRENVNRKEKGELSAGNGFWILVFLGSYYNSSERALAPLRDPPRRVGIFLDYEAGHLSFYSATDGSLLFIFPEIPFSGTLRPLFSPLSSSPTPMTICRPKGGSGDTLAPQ
inactive: [1] 0.018 | silmitasertib 0.046 | [2] -0.035 | entospletinib -0.045
active: vorinostat -0.222

TMEM263 (UniProt Q8WUH6)
inactive: [1] 0.053 | vorinostat 0.289 | silmitasertib -0.15 | [2] -0.113 | entospletinib -0.034

TPM3 (UniProt P06753)
inactive: [1] 0.004 | vorinostat 0.112 | silmitasertib 0.012 | [2] -0.004 | entospletinib 0.008

TPM1 (UniProt H7BYY1)
inactive: [1] 0.057 | vorinostat 0.136 | silmitasertib -0.024 | [2] -0.049 | entospletinib 0.008

TRIP12 isoform 2 (UniProt Q14669)
active: vorinostat -0.266
inactive: [1] -0.057 | silmitasertib 0.03 | [2] 0.005 | entospletinib -0.002

TNIK (UniProt C9J338)
inactive: [1] 0.195 | vorinostat 0.103 | silmitasertib -0.023 | [2] 0.006 | entospletinib -0.049

TTF2 (UniProt Q9UNY4)
inactive: [1] 0.02 | silmitasertib 0.008 | [2] -0.032 | entospletinib -0.074
active: vorinostat -0.317

TPP2 (UniProt Q5VZU9)
inactive: [1] -0.125 | vorinostat -0.173 | silmitasertib 0.044 | [2] 0.002 | entospletinib 0.109

TRMT12 (UniProt Q53H54)
active: vorinostat -0.35
inactive: [1] 0.045 | silmitasertib -0.039 | [2] -0.043 | entospletinib -0.125
